For 13 compounds, growth results are on record in PubChem BioAssay (NCI).

Common to all, as to test: NCI-60 one-dose screen, 48 h (100 = growth as untreated, 0 = no growth, -100 = all killed)
Holding throughout (settings): 10 µM unless noted

The subject of experiment [1] is NCI-H23 lung.
The subject of experiment [2] is NCI-H226 lung.
In experiment [3] the test system is NCI-H322M lung.
The subject of experiment [4] is HOP-62 NSCLC.
In experiment [5] the test system is NCI-H460 lung.
The subject of experiment [6] is HOP-92 NSCLC.
Experiment [7] concerns NCI-H522 lung.
Experiment [8] concerns A549/ATCC NSCLC.
The subject of experiment [9] is 786-0 renal.
Experiment [10] relates to COLO 205 colon.

This is part of a sample that, as a whole, favours compounds with a hit. Of some 83,000 tested, about 20% had one in any assay.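 Negative percent growth values reflect cell death: -40 means 40% of the cells present at the start died, and -100 means all died.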 Values without a mark were called inactive. Active and inactive are the calls of the source. The calls were made as follows: active = growth percent below 10; inactive = the rest.

`C[C@@H]1OCC2(CCN(c3cnc(C(=O)Nc4cc(F)cc5cccnc45)cn3)CC2)[C@@H]1N`: the growth was 82.2% in experiment [1]; 78.6% in [2]; 85.3% in [3]; 83.8% in [4]; 93.5% in experiment [5]; 45.7% in experiment [6]. The growth was 34.8% in experiment [7], 82.2% in experiment [8], 71.3% in experiment [9] and 9.27% (active) in experiment [10].
`COc1ccc2[nH]cc(-c3nc(N)nnc3-c3cn(C)c4ccc(Br)cc34)c2c1`: the growth in experiment [1] was 43.9%; in experiment [2], 34.7%; in experiment [3] it was 53.7%; in [4], 38.9%; in [5] it was 15.1%; in experiment [6] it was 44%. Moreover, the growth in experiment [7] was 7.41% (active); in experiment [8] it was 35.6%; in experiment [9], 24.1%; in experiment [10], 20%.
On to `COc1ccc(C2C(C#N)=C(/N=C/c3ccc(Cl)cc3)Oc3c2sc2c(C)cccc32)cc1` (stereo not given), for which the growth is 26.2% in [1]; 45.4% in experiment [2]; 44.2% in experiment [3]; 29.8% in [4]; 10.1% in experiment [5]; 30.5% in experiment [6]. Moreover, the growth is -40.8% (active) in experiment [7], 34.2% in experiment [8], 39.2% in experiment [9] and -22.3% (active) in experiment [10].
For `COc1cc(C(C)=C(c2ccc(OCCN(C)C)cc2)c2ccc(OCCN(C)C)cc2)ccc1F`, the growth in experiment [1] was 96.5%; in experiment [2], 92.9%; in [3], 96.6%; in [4], 97.2%; in experiment [5], 106%; in [6], 73.4%. Moreover, the growth in experiment [7] was 99.7%; in [8], 113%; in experiment [9], 94.3%; in experiment [10], 104%.
Take `Cn1cc(-c2nn3cc(-c4ccncc4)nc3s2)c2cc(F)ccc21`: the growth in experiment [1] is 82%; in experiment [2] it was 83.5%; in experiment [3], 87.9%; in [4], 79.6%; in experiment [5] it was 65.8%; in experiment [6] it was 49.2%. Further, the growth was 86.9% in experiment [7], 94.9% in [8], 89.6% in experiment [9] and 55% in [10].
Consider `O=S1SC(c2ccccc2)=NN1c1cc(F)cc(F)c1` (stereo not given), for which the growth in experiment [1] is 22.9%; in experiment [2], 45.4%; in [3], 67.9%; in [4], 48.6%; in experiment [5] it was 19.6%; in experiment [6], -25.2% (active). The growth in [7] was 34.6%; in experiment [8] it was 26%; in experiment [9], 34.9%; in [10], 107%.
Take `C#CCN(C)CCCOc1ccc(NC(=O)CCCCCCCCC(=O)NO)cc1Cl`: the growth in experiment [1] is 54.2%; in experiment [2], 73.2%; in experiment [3] it was 92.2%; in experiment [4], 77.6%; in [5] it was 81.8%; in experiment [6], 64.8%. In addition, the growth in [7] is 51.9%; in [8], 72.9%; in experiment [9] it was 87.9%; in [10], 76.1%.
As for `C=C(C)[C@@H]1CC[C@]2(C(=O)N3CCN(C)CC3)CC[C@]3(C)[C@H](CC[C@@H]4[C@@]5(C)CC[C@H](OP(=O)(OCC)OCC)C(C)(C)[C@@H]5CC[C@]43C)[C@@H]12`, the growth is 83.1% in experiment [1]; 75.8% in [2]; 101% in [3]; 96.2% in experiment [4]; 91.3% in [5]; 63.8% in experiment [6]. Further, the growth was 81.7% in experiment [7], 75.6% in [8], 70.3% in experiment [9] and 90.8% in [10].
In the case of `C#Cc1cc(OC)c(C(=O)Nc2ccc(F)cc2C(=O)Nc2cccc(S(=O)(=O)C(F)(F)F)c2)cn1`, the growth is -49.4% (active) in experiment [1]; 13.1% in experiment [2]; 88.9% in [3]; 16.3% in [4]; 26.6% in [5]; -65.7% (active) in experiment [6]. The growth was -69.3% (active) in [7], -7.6% (active) in experiment [8], -78.7% (active) in experiment [9] and 52.2% in experiment [10].
On to `O=C(CN1CCN(c2cc(=O)[nH]c3ccc(F)cc23)CC1)N(c1ccccc1)c1ccccc1`, for which the growth in [1] is 99.1%; in [2], 103%; in experiment [3] it was 104%; in experiment [4], 102%; in experiment [5] it was 104%; in experiment [6], 98.4%. In addition, the growth in experiment [7] was 98.3%; in experiment [8] it was 115%; in experiment [9] it was 96%; in [10] it was 115%.
On to `CC1=C(C)C(=O)C(Nc2cccc(C)c2)=C(Br)C1=O`, for which the growth in [1] was 85.1%; in experiment [2], 92.2%; in experiment [3] it was 98.4%; in experiment [4], 90.7%; in experiment [5], 103%; in experiment [6], -35.5% (active). For the same compound, the growth in experiment [7] is 94.6%; in experiment [8] it was 101%; in [9], 107%; in [10], 126%.
Turning to `COC(=O)CNC(=O)c1cccc(-c2cc(=O)c3c(OC)c(OC)c(OC)cc3o2)c1`, the growth in [1] is 98.1%; in experiment [2], 95.8%; in experiment [3], 85.4%; in experiment [4], 119%; in experiment [5], 98.7%; in experiment [6], 67.6%. Moreover, the growth in [7] was 99.6%; in experiment [8], 101%; in experiment [9], 104%; in experiment [10], 114%.
Regarding `Cn1cc(-c2nc(N)nnc2-c2c[nH]c3ccc(Br)cc23)c2cc(F)ccc21`, the growth in experiment [1] was 93.3%; in experiment [2], 96.6%; in experiment [3], 86.1%; in experiment [4] it was 103%; in experiment [5], 97.7%; in experiment [6], 98.7%. For the same compound, the growth in [7] was 89.1%; in experiment [8], 103%; in experiment [9], 98.3%; in experiment [10] it was 103%.
